High-throughput results from PubChem BioAssay.
PNC inhibitor – High Content Assay for Compounds that inhibit the Assembly of the Perinucleolar Compartment; PC3M PTB-GFP, PNC prevalence imaging, 16 h; hits give low values; activity change (PNC), negative = inhibition, % at 10 µM; 3.1% of 140,000 active; AID 2417, 2010;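 active means readout at or below -70, meaning at least 70% loss of cells showing the perinucleolar compartment, a nuclear body marking cancer cells; inconclusive means readout between -30 and a set limit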
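PC3M cells stably expressing PTB-GFP, 750–1000 cells/well, treated 16 h at 37 °C with compound (23 nl of library stock), in duplicate. After paraformaldehyde fixation and Hoechst stain, imaged at 20x; PNC prevalence scored by image analysis.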
IMPase cell inh – qHTS Assay for Identifying the Cell-Membrane Permeable IMPase Inhibitors; inhibition (IP1 accumulation), % at 46.1 µM; Inositol monophosphatase 1 (Rattus norvegicus), P97697; 120,000 tested, under 10 active; CHO-M1 cells, IP1 accumulation, HTRF TR-FRET ratio; active means well fitted curve in the direction sought with a large enough effect in the signal ratio, not every such curve was filed as active; inconclusive means small, poorly fitted or top-dose-only effect, or a change in a side signal; inactive means no such curve, though single readings can be large or run the other way; the % refers to the signal ratio;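 further: cells stimulated with carbachol in lithium chloride buffer; higher means more IMPase inhibition seen as more IP1 and lower FRET ratio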
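CHO-M1 cells (CHO stably expressing M1 receptor), compound up to 46 uM final, stimulated with carbachol (50 uM as added) in buffer with 50mM LiCl, pH 7.4, 30 min at 37C. Cytosolic IP1 read by TR-FRET; AC50 from Hill fits.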
HPGD block – qHTS Assay for Inhibitors of HPGD (15-Hydroxyprostaglandin Dehydrogenase); purified HPGD, NADH fluorescence kinetic, PGE2 substrate; Potency, µM, hits mostly inhibitors; 4.3% of 150,000 active; AID 894, 2007; active means well fitted inhibition curve with a large enough effect, not every such curve was filed as active; inconclusive means small, poorly fitted or top-dose-only effect, or another doubt; inactive means no such curve, though single readings can be large or run the other way
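NADH formation kinetics: reaction with 30 uM PGE2 and 1 mM NAD+ (final), 20 nM enzyme, Tris-HCl pH 8 with Tween 20, after 15 min compound preincubation at room temperature. Fluorescence change, last versus first of five reads.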
ALDH1A1 inh – qHTS Assay for Inhibitors of Aldehyde Dehydrogenase 1 (ALDH1A1) | Aldehyde dehydrogenase 1A1 (Homo sapiens), P00352 | Purified ALDH1A1, NADH fluorescence, propionaldehyde substrate | Potency, µM (series often up to 75.3 µM), hits mostly inhibitors | 7.3% of 220,000 active | AID 1030, 2008; active means well fitted inhibition curve with a large enough effect, not every such curve was filed as active; inconclusive means small, poorly fitted or top-dose-only effect, or another doubt; inactive means no such curve, though single readings can be large or run the other way
IMPase Li cell – qHTS Assay for Identifying the Cell-Membrane Permeable IMPase Inhibitors: Potentiation with Lithium; CHO-M1 cells, IP1 TR-FRET (IP-One), carbachol + lithium; Potency, µM (doses to about 59.4 µM), actives largely listed as inhibitors; 0.35% of 210,000 active; AID 1457, 2008;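 further: IP1 builds up when IMPase is blocked and the TR-FRET signal falls; nearly all actives have a fitted effect of over 50% in size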
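Test compounds were applied to CHO-M1 cells previously cultured for 16–30 h at 2000 per well. A small lithium amount accompanied them; after 30 min at 37C, IP1 was quantified by TR-FRET.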
12-hLO inh – qHTS Assay for Inhibitors of 12-hLO (12-human lipoxygenase); Potency, µM (top dose mostly 57.1 µM), hits mostly inhibitors; purified 12-hLO, xylenol orange hydroperoxide absorbance; 0.12% of 150,000 active; Polyunsaturated fatty acid lipoxygenase ALOX12 (Homo sapiens), P18054; further: nearly all actives have a fitted effect of over 55% in size
Target sequence (P18054 whole entry, looked up): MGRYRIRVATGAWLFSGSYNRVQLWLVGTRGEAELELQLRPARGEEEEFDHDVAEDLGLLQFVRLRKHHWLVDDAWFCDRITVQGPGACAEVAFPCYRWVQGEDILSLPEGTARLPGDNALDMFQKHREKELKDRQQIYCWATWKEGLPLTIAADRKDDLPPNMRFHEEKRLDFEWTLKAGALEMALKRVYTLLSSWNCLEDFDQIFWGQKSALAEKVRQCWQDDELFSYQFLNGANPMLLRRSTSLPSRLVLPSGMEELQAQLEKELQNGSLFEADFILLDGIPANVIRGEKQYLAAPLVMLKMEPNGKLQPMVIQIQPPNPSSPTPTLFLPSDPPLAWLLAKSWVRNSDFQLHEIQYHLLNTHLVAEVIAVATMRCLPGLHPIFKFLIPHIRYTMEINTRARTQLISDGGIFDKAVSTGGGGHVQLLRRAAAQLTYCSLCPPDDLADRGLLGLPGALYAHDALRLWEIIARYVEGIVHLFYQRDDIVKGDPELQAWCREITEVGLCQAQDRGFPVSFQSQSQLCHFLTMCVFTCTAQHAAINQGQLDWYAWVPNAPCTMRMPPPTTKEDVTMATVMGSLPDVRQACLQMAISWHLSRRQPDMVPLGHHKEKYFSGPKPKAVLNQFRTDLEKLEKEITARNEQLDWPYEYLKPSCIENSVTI
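Purified human 12hLO (150 nM final) was preincubated with compounds for 15 min at room temperature in 25 mM Hepes pH 7.0, 0.01% Triton X-100, then reacted with 40 uM arachidonic acid for 30 min. Hydroperoxide was detected with ferrous iron/xylenol orange.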
Hits are given with their value; i = inactive; ? = inconclusive; nt = no result given; [ ] = dose if it differs, or a comment. In the library only some 11% were active in any assay of this set; here they are far more common. Unless noted, the call rests on the fitted dose curve; in most records, active means well fitted curve in the direction sought with a large enough effect; inconclusive means small, poorly fitted or top-dose-only effect, or another doubt; inactive means no such curve, though single readings can be large; an effect the other way counts as inactive or inconclusive.

SMILES	PNC inhibitor	IMPase cell inh	HPGD block	ALDH1A1 inh	IMPase Li cell	12-hLO inh
Cc1ccc(-c2cc(C(=O)OCC(=O)c3ccccc3)c3cccc(Cl)c3n2)cc1	nt	i	nt	nt	nt	nt
c1ccc(Nc2nc(N3CCNCC3)nc(N3CCOCC3)n2)cc1	-100	?	i	i	i	i
COc1ccccc1-n1c(CNC(=O)COc2ccccc2)n[nH]c1=S	i	i	?	2.2µM	i	i
Cc1cc2ccccn2c1C(=O)c1ccc(S(=O)(=O)N(C)C)cc1	nt	nt	nt	i	i	nt
O=C(Nc1cc2nn(-c3ccccc3)nc2cc1Cl)c1ccco1	i	i	i	i	i	i
CC(C)OC(=O)Cn1nnc2c(cnn2-c2ccccc2)c1=O	-100.0	i	i	i	i	i
NC(=O)c1cc(N2C(=O)C=CC2=O)ccc1Cl	i	i	7.9µM	0.79µM	i	i
Cc1cc(C)c(/C=C2/C(=O)Nc3ccccc32)[nH]1	nt	i	nt	nt	nt	i
COc1ccccc1/C=C/c1nc2ccccc2n1C(C)C	nt	i	nt	nt	nt	nt
CC(=O)Oc1ccccc1N(C(C)=O)S(=O)(=O)c1ccc2ccccc2c1	nt	nt	nt	i	i	nt
CCOC(=O)C1CCCN(C(=O)c2sc3nc(-c4ccc(F)cc4)cn3c2C)C1 (configuration not stated)	i	i	i	10µM	i	i
CC(=O)N1CCN(c2cc3c(cc2F)c(=O)c(C(=O)O)cn3C2CC2)CC1	nt	nt	nt	?	i	nt
CC(=O)c1c(NC(=O)c2ccccc2)[nH]c(-c2ccccc2)nc1=S	nt	nt	nt	i	i	nt
CCC(C)C(=O)Nc1nc2c(s1)C(=O)CC(C)(C)C2 (configuration not stated)	-119	i	i	16µM	i	i
Cc1cc(O)c(C(C[N+](=O)[O-])c2ccc(Cl)cc2)c(=O)o1 (configuration not stated)	i	i	i	?	i	i
COc1ccc(NC(=O)c2oc3ccc(S(=O)(=O)N4CCC5(CC4)OCCO5)cc3c2C)cc1	?	i	i	22.4µM	i	i
COc1ccc(NC(=O)CCS(=O)(=O)c2ccc3c(c2)CCCN3C(C)=O)cc1	i	i	i	?	i	i
CCCCC(=O)NC1(C(F)(F)F)C(=O)Nc2c1c(=O)[nH]c(=O)n2-c1ccc(C)c(C)c1 (configuration not stated)	nt	i	nt	nt	nt	nt
CCCCCCCCCC(=O)OCC(CO)OC(=O)CCCCCCCCC (configuration not stated)	nt	nt	i	i	i	i
CCOC(=S)NC(=O)c1sc2ccccc2c1Cl	-109	i	i	0.35µM	?	i
NCCNS(=O)(=O)c1cccc2cnccc12	nt	i	i	i	i	i
Cc1ccc(-c2nnn(CC(=O)N(Cc3ccco3)C(C(=O)NC3CCCC3)c3cccs3)n2)o1 (configuration not stated)	-100	i	i	i	i	i
O=C1O[C@@H]([C@@H](O)CO)[C@@H](O)[C@H]1O	nt	i	i	i	i	i
C/C(Cl)=C/Cn1c(SC(C)C)nc2c1c(=O)[nH]c(=O)n2C	i	?	?	5.01µM	i	i
O=C1CC(Sc2ncccn2)C(=O)N1c1ccccc1C(F)(F)F (configuration not stated)	i	i	i	20µM	i	i
CN(Cc1cn(-c2ccccc2)nc1-c1cc2ccccc2o1)C(=O)CCC(=O)O	nt	nt	nt	?	i	nt
Cn1cc(/C=N/NC(=O)COc2ccccc2[N+](=O)[O-])c2ccccc21	?	nt	i	i	i	i
COc1cc(CNc2ccc(C)c(C)c2)cc(OC)c1OC	i	i	i	8.91µM	i	i
CCn1c(=O)c(=O)n(CC)c2cc(S(=O)(=O)Nc3cccc(OC)c3)ccc21	i	i	i	12.6µM	i	i
Cc1ccc(S(=O)(=O)N(CC(=O)Nc2cccnc2)c2cc(Cl)ccc2C)cc1	nt	i	nt	nt	nt	nt
